High-throughput results: PubChem, National Center for Advancing Translational Sciences (NCATS)
Shown are actives, neighbours in structure and some others; about 11% of the full set was active somewhere.
PNC inhibitor – High Content Assay for Compounds that inhibit the Assembly of the Perinucleolar Compartment | PC3M PTB-GFP, PNC prevalence imaging, 16 h; hits give low values | activity change (PNC), negative = inhibition, % at 10 µM | 140,000 tested, 3.1% active;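 active = readout at or below -70, meaning at least 70% loss of cells showing the perinucleolar compartment, a nuclear body marking cancer cells; inconclusive = readout between -30 and a set limit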;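 also: plate controls were DMSO wells for no effect and camptothecin positive control wells for full effect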
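PC3M cells stably expressing PTB-GFP, 750–1000 cells/well, treated 16 h at 37 °C with compound (23 nl of library stock), in duplicate. After paraformaldehyde fixation and Hoechst stain, imaged at 20x; PNC prevalence scored by image analysis.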
HPGD block – qHTS Assay for Inhibitors of HPGD (15-Hydroxyprostaglandin Dehydrogenase); 15-hydroxyprostaglandin dehydrogenase [NAD(+)] (Homo sapiens), P15428; purified HPGD, NADH fluorescence kinetic, PGE2 substrate; Potency, µM, for the others: at the highest dose activity change, negative = inhibition, actives largely listed as inhibitors; 150,000 tested, 4.3% active; AID 894, 2007; also: potency is read from the fitted curve at half-maximal effect
Target sequence (P15428 whole entry, looked up): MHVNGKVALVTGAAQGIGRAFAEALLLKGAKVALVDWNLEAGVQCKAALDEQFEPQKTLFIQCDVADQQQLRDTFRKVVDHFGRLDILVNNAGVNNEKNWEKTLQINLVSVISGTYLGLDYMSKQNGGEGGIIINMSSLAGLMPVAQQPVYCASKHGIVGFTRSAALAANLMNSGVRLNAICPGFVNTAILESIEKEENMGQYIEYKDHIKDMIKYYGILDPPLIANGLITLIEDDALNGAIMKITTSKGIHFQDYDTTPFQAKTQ
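20 nM HPGD preincubated 15 min at room temperature with compound in 50 mM Tris-HCl pH 8, 0.01% Tween 20. Started with 1 mM NAD+ and 30 uM prostaglandin E2; NADH fluorescence (360/450 nm) read 5 times over 30-s intervals, last minus first.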
ALDH1A1 inh – qHTS Assay for Inhibitors of Aldehyde Dehydrogenase 1 (ALDH1A1) | Aldehyde dehydrogenase 1A1 (Homo sapiens), P00352 | Purified ALDH1A1, NADH fluorescence, propionaldehyde substrate | Potency, µM (doses to about 75.3 µM), for the others: top-dose activity, negative = inhibition, most hits filed as inhibitors | 220,000 tested, 7.3% active;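 also: potency is read from the fitted curve at half-maximal effect; plate controls were no enzyme wells and a reference inhibitor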
Active calls of the source: *; [ ] = remark or other dose. Unless noted, calls follow the shape of the dose curve; as a rule, active = well fitted inhibition curve with a large enough effect (not every such curve was filed as active); inconclusive = small, poorly fitted or top-dose-only effect, or another doubt; inactive = no such curve, though single readings can be large or run the other way. Unless noted, % is scaled to controls: 0 for no effect and ±100 for the full control effect.

`CCOC(=O)c1ccc(N2Cc3ccccc3C2=N)cc1` gave PNC inhibitor inconclusive, HPGD block -11.6% and ALDH1A1 inh 10.7%.
Screening COc1ccc(OC)c(N=c2ssnc2Cl)c1 returned PNC inhibitor -15.1, HPGD block 3.16µM* and ALDH1A1 inh 1.58µM*.
Cc1ccccc1-c1nnc(-c2ccc(Cl)cc2)o1 was read as PNC inhibitor 68.3, HPGD block inconclusive and ALDH1A1 inh -6.5%.
CCOC(=O)c1ccccc1NC(=O)CSc1nnc(COc2ccccc2)n1CC was read as PNC inhibitor -25.1, HPGD block -20.6% and ALDH1A1 inh inconclusive.
For COc1cc(C2CC(C(F)(F)F)n3ncc(C(=O)O)c3N2)cc(OC)c1OC (configuration not stated) the results were PNC inhibitor 18.6, HPGD block -8.9% and ALDH1A1 inh 10.7%.
Screening Cc1ccc(S(=O)(=O)NC2c3cccc4cccc(c34)C2Sc2n[nH]c(N)n2)cc1 (configuration not stated) returned PNC inhibitor -24.0, HPGD block -14.2% and ALDH1A1 inh 3.98µM*.
For Cc1ccc(-c2csc(Nc3ccc(S(N)(=O)=O)cc3)n2)o1 the results were ALDH1A1 inh 2.24µM*.
O=S(=O)(c1ccccc1)N1CCC2(CCCN(C(c3ccccc3)c3ccccc3)C2)CC1 was read as HPGD block -3.1% and ALDH1A1 inh 11.8%.
CCN1C(=O)N[C@@H](c2ccco2)C(C(C)=O)=C1C was read as HPGD block -2.2% and ALDH1A1 inh 6.8%[13.5 µM].
For COCCNC(=O)c1ccc(C(=O)NCCOC)s1 the results were PNC inhibitor -24.6, HPGD block -29.0% and ALDH1A1 inh 13.8%.
Screening Nc1[nH]c(=S)[nH]c(=O)c1-c1ccccc1 returned PNC inhibitor 15.7, HPGD block 25.1µM* and ALDH1A1 inh inconclusive.
CCOc1ccc(NC(=O)C2CCN(c3nnnn3-c3ccccc3)CC2)cc1 was read as PNC inhibitor inconclusive, HPGD block -3.2% and ALDH1A1 inh 12.6µM*.
Screening CC(C)C(C(=O)O)N1C(=O)/C(=C/C=C/c2ccco2)SC1=S (configuration not stated) returned PNC inhibitor -13.7, HPGD block 3.55µM* and ALDH1A1 inh inconclusive.
Screening CN(C)CCNC(=O)/C=N/O returned PNC inhibitor -88.9*, HPGD block 5.4% and ALDH1A1 inh -2.4%.
For Cc1cc(C)nc(SCC(=O)N/N=C/c2cccn2-c2ccc(O)cc2)n1 the results were PNC inhibitor inconclusive, HPGD block -10.1% and ALDH1A1 inh -10.6%.
`CN(Cc1ccccc1F)c1nc(-c2cccs2)nc2ccccc12` gave PNC inhibitor -18.3, HPGD block inconclusive and ALDH1A1 inh inconclusive.
`CCOc1ccc(C(=O)Nc2ccc(-c3nc4ccccc4[nH]3)cc2)cc1[N+](=O)[O-]` gave PNC inhibitor -116.4*, HPGD block -1.3% and ALDH1A1 inh 5.2%.
`C=CCN(c1ccc(C(=O)N2CCCC2)cc1)S(C)(=O)=O` gave PNC inhibitor -9.2, HPGD block 20µM* and ALDH1A1 inh -7.9%.
`COc1cccc(C2=CC(c3cccc(OC)c3OC(F)F)n3nnnc3N2)c1` (configuration not stated) gave PNC inhibitor 18.5, HPGD block -16.9% and ALDH1A1 inh -1.6%.
`Cc1ccccc1N1C(=O)CC1(C#N)c1ccc(OCc2ccccc2)cc1` (configuration not stated) gave PNC inhibitor 17.2, HPGD block -19.8% and ALDH1A1 inh 1.9%.
Cc1nn(C2CCS(=O)(=O)C2)c(Cl)c1/C=C/C(=O)OCC(N)=O (configuration not stated) was read as ALDH1A1 inh 12.3%.
CCn1c(SCC(=O)Nc2ccc(OC)cc2)nnc1-c1ccco1 was read as PNC inhibitor -10.4, HPGD block -2.7% and ALDH1A1 inh 4.1%.
`CCCCC(CC)COC(=O)COc1ccc(Cl)cc1Cl` (configuration not stated) gave HPGD block -4.7% and ALDH1A1 inh inconclusive.
CCNC(=S)NNC(=O)c1cc(-c2cc(C)ccc2C)nc2ccccc12 was read as PNC inhibitor 24.5, HPGD block -11.3% and ALDH1A1 inh inconclusive.
Screening COc1ccnc(Oc2ccc(F)cc2)c1C(=O)N/C=N/OCc1c(Cl)cccc1Cl returned PNC inhibitor -17.2, HPGD block -9.7% and ALDH1A1 inh -6.2%.
`Cc1ccc(S(=O)(=O)N(C)c2ccc(C(=O)N3CCCCC3)cc2)cc1` gave PNC inhibitor 39.4, HPGD block 0.398µM* and ALDH1A1 inh -7.2%.
For Cc1ccc(C(=O)Nc2ccccc2C(=O)N2CCCC2)cc1[N+](=O)[O-] the results were PNC inhibitor -8.2, HPGD block -11.1% and ALDH1A1 inh 3.9%.
For O=C(O)c1cccc(N=Nc2c(S(=O)(=O)O)ccc3c2C(=O)c2ccccc2C3=O)c1O the results were HPGD block -22.3% and ALDH1A1 inh -5.4%[13.5 µM].
Screening Cc1ccn2cc(C34CC5CC(CC(C5)C3)C4)nc2c1 returned ALDH1A1 inh -8.4%.
`O=Cc1ccc(OC2C=CC(C#Cc3ccccc3)OC2CO)cc1` (configuration not stated) gave ALDH1A1 inh -13.8%[13.5 µM].
Screening CC(=O)N[C@@H](Cc1c[nH]c2ccccc12)C(=O)OCC(=O)NCc1ccc2c(c1)OCO2 returned ALDH1A1 inh 5.01µM*.
`CCOC(=O)N1CCN(CC(O)c2ccc3c(c2)CCN3)CC1` (configuration not stated) gave PNC inhibitor -10.9 and ALDH1A1 inh 17.8µM*.
Screening CC(=O)C1=C(c2ccccc2)NC(=S)NC1c1cc(Cl)c(OC(C)C)c(Cl)c1 (configuration not stated) returned PNC inhibitor 3.3, HPGD block -19.4% and ALDH1A1 inh 0.708µM*.
Screening CCOC(=O)CSC1=C(C#N)C(c2ccc(Cl)cc2)C(C(=O)OC)C(=O)N1 (configuration not stated) returned PNC inhibitor inconclusive, HPGD block -26.4% and ALDH1A1 inh 25.1µM*.
Screening CCN(CC)C(=O)CSc1nc2c(sc(=S)n2CC)c(=O)n1-c1ccccc1 returned PNC inhibitor inconclusive, HPGD block -3.5% and ALDH1A1 inh inconclusive.
Screening COc1ccc(-c2ccc(SCC(=O)NCc3ccco3)nn2)cc1 returned PNC inhibitor -1.8, HPGD block -16.4% and ALDH1A1 inh 2.0%.
`CCN(CC)CCNC(=O)c1ccc(-n2c(C)cc3c2CCCC3=O)cc1` gave ALDH1A1 inh 2.6%.
Screening CCOc1ccc(NC(=O)c2cccnc2C(=O)O)cc1 returned PNC inhibitor 16.6, HPGD block -6.3% and ALDH1A1 inh 22.4µM*.
`CCOC(=O)c1ccc(-n2c(CC)nc3ccccc3c2=O)cc1` gave ALDH1A1 inh -3.1%.
`O=C(NCc1cccc(Cl)c1)c1ccco1` gave PNC inhibitor -10.5, HPGD block -19.4% and ALDH1A1 inh -2.1%.
CCOc1cccc(N2C(=O)CC(N(CCc3ccc(OC)c(OC)c3)C(=O)CC)C2=O)c1 (configuration not stated) was read as PNC inhibitor inconclusive, HPGD block -2.3% and ALDH1A1 inh -0.2%.
Screening Cc1nn(CC(O)CN2c3ccccc3Sc3ccccc32)c(C)c1Br (configuration not stated) returned PNC inhibitor inconclusive, HPGD block -9.4% and ALDH1A1 inh 6.8%.
Screening N#C/C(=C/c1ccc(N2CCCCCC2)o1)c1cccc(F)c1 returned PNC inhibitor inconclusive, HPGD block 25.1µM* and ALDH1A1 inh 2µM*.
CCOc1ccc(NC2=C(OC)C(=O)c3ccccc3C2=O)cc1 was read as PNC inhibitor 9.3, HPGD block 20µM* and ALDH1A1 inh 3.16µM*.
For CCC(NC(=O)/C(=C\c1ccc2c(c1)OCO2)NC(C)=O)C(=O)O (configuration not stated) the results were PNC inhibitor -125.2*, HPGD block -3.5% and ALDH1A1 inh 6.6%.
